Results taken from PubChem BioAssay (EPA / NIEHS).
The source made the active and inactive calls. The calls were made as follows: active = hit-call score of the fitted dose curve at least 0.9, where 1 is the maximum; inactive = score below 0.9.

Read-out: Transforming growth factor beta 1 (TGFb1), TGFB1 (gene 7040)
Assay: BSK_BE3C_TGFb1: BioMAP Diversity Plus: BE3C Assay for Transforming growth factor beta 1 (TGFb1) Biomarker Activity (AID 2283036)
Details: primary human bronchial epithelial cells; actives raise or lower the signal
Protocol: BSK_BE3C is a cell-based, multiplexed-readout assay that uses bronchial epithelial cell, a human lung primary cell, with measurements taken at 24 hours after chemical dosing in a 96-well plate.BSK_BE3C_TGFb1 is an assay component measured in the BSK_BE3C assay. It measures TGF-b1 antibody related to regulation of gene expression using ELISA technology.Data from the assay component BSK_BE3C_TGFb1 was analyzed into 1 assay endpoint. This assay endpoint, BSK_BE3C_TGFb1, was analyzed with bidirectional fitting relative to DMSO as the negative control and baseline of activity. Using a type of binding reporter, gain or loss-of-signal activity can be used to understand changes in the signaling as they relate to the gene TGFB1. Furthermore, this assay endpoint can be referred to as a primary readout, because this assay has produced multiple assay endpoints where this one serves a signaling function. To generalize the intended target to other relatable targets, this assay endpoint is annotated to the growth factor intended target family, where the subfamily is transforming growth factor beta.
The levels of cell surface (or secreted, indicated by the prefix "s") biomarker endpoints were measured by ELISA. Overt cytotoxicity to cells in confluent adherent cultures (all systems other than the BT system) was assessed by measuring total protein levels using sulforhodamine B (SRB) staining in parallel cultures at the time of biomarker measurements, indicated as SRB endpoints. For proliferation assays for adherent cell types, individual cell types are cultured at sub-confluence and relative cell numbers quantified by SRB staining at time points optimized for each system (48 h: 3C and CASM3C systems; 72 h: BT and HDF3CGF systems; 96 h: SAg system). SRB was performed by staining cells with 0.1% SRB after fixation with 10% TCA and reading wells at 560 nm.Viability and proliferation of PBMC (T cells) was quantified by Alamar Blue reduction for the SAg and BT systems. For PBMC viability (referred to as PBMC Cytotoxicity within the assay endpoint names), cells were plated (75,000/well in a 96-well plate) and then chemical samples added for 1 h before addition of activators, SEB and TSST-1 (20 ng/mL final concentration each). Cells were incubated for 90 h. Then, Alamar Blue (20 uL/well) (Invitrogen, Cat DAL1100) was added for 6 h, and the plates were read with a fluorescence microplate reader at 546/580 nm (excitation/emission). For PBMC proliferation, cells were plated and activated as above but incubated for only 16 h prior to addition of Alamar Blue. Plates were read after 6 h.

Compound | outcome | AC50
Nc1ccc(N=Nc2ccccc2)cc1 | inactive | –
Cc1ccc([N+](=O)[O-])cc1 | inactive | –
CCC[CH2][Sn]([Cl])([CH2]CCC)[CH2]CCC | – | 0.147 µM (active)
Cc1cc(N=Nc2ccccc2C)ccc1N | inactive | –
ClC1=C(Cl)C2(Cl)C3C(Cl)C=CC3C1(Cl)C2(Cl)Cl (stereo not given) | – | 20 µM (active)
COP(=S)(OC)SCN1C(=O)c2ccccc2C1=O | inactive | –
O=C(O)C1C2CCC(O2)C1C(=O)O (stereo not given) | – | 18.6 µM (active)
C1=Cc2cccc3cccc1c23 | inactive | –
O=C1CCCO1 | inactive | –
CN(C)c1ccccc1 | inactive | –
CC(C)(O)c1cnn2c(-c3ccc(F)c(-c4c(F)cccc4C#N)c3)cnc2n1 | – | 31.4 µM (active)
ClC1=C(Cl)[C@]2(Cl)[C@H]3[C@H]([C@@H]4C=C[C@H]3C4)[C@@]1(Cl)C2(Cl)Cl | inactive | –
Nc1ccc(Cc2ccc(N)cc2)cc1 | inactive | –
Cc1ccc(N)c(N)c1 | inactive | –
CNC(=O)Oc1cccc2c1OC(C)(C)C2 | inactive | –
CN(C)c1ccc(C(=O)c2ccc(N(C)C)cc2)cc1 | inactive | –
Nc1cc(Cl)cc(C(=O)O)c1Cl | inactive | –
O=Cc1ccco1 | inactive | –
O=C(Oc1ccc(Br)cc1)N1CCN2CCC1CC2 | inactive | –
C[N+](C)(C)CC1CO1 (stereo not given) | inactive | –

Compound | outcome | AC50
c1ccc2c(c1)-c1cccc3cccc-2c13 | inactive | –
[Cl-].[Cl-].[Hg+2] | – | 30.9 µM (active)
CCCCCCCCOC(=O)c1ccc(C(=O)OCCCCCCCC)c(C(=O)OCCCCCCCC)c1 | inactive | –
CCCCCOC(=O)c1ccccc1C(=O)OCCCCC | inactive | –
CC(C)N(Cc1ccccc1)C(=O)C(C)(C)C | inactive | –
COC(=O)c1ccccc1N | inactive | –
Cc1cccc(N)c1N | inactive | –
OCCOCCO | inactive | –
ClCCOCCCl | inactive | –
CCCCCCCCCCCCCN1CC(C)OC(C)C1 (stereo not given) | inactive | –
Brc1ccc(Oc2ccccc2)cc1 | inactive | –
CCC12COCN1COC2 | inactive | –
CCOc1cccc(C2(N3CCN(c4ccccc4)CC3)CCC(C)CC2)c1 (stereo not given) | inactive | –
CN(C)[C@@H]1C(=O)C(C(N)=O)=C(O)[C@@]2(O)C(=O)C3=C(O)c4c(O)cccc4[C@@](C)(O)[C@H]3C[C@@H]12 | inactive | –
O=P(OCCCl)(OCCCl)OCCCl | inactive | –
CC(C)(OOC(C)(C)c1ccccc1)c1ccccc1 | inactive | –
CC(O)CCO (stereo not given) | inactive | –
CS(=O)(=O)NC(=O)c1cc(Oc2ccc(C(F)(F)F)cc2Cl)ccc1[N+](=O)[O-] | inactive | –
O=C(Nc1ccccc1)c1ccccc1I | inactive | –
O=[N+]([O-])C(Br)(CO)CO | inactive | –
